# Reference: the supplement of paper PMC7335073
# In all, about 4,100 sequences were measured (“relative CpG methylation activity (normalised to average over all NNNCGNNN flanks)”: median about 0.87, highest 2% from about 2.4 on). The entries come from a sample that favours the highest values as a whole.
# Target: DNMT3A catalytic domain (mouse) (UniProt O88508)
# Experiment: relative CpG methylation activity (normalised to average over all NNNCGNNN flanks) (relative (1 = mean)); higher = more methylation of the central CpG
# Conditions: system: in vitro, murine catalytic domain; CpG state: hemimethylated substrate pool; residues: 608-908
# Method: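 Deep enzymology: a pool of dsDNA substrates with a central CpG flanked by 10 random nucleotides on each side was methylated by the murine DNMT3A or DNMT3B catalytic domain (0.8 mM SAM, 37 °C, 60 min). Methylation was then read out by hairpin ligation, bisulfite conversion and NGS. Values are the average methylation of each NNNCGNNN context (±3 flanks; the outer flanks are random and averaged over), normalised to the overall mean, so 1 = average activity.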
row,Sequence,relative CpG methylation activity
1,ATCCGCGT,1.34
2,CTCCGCCA,2.37
3,AGGCGTTA,0.256
4,CTACGATG,1.2
5,ACCCGGTG,0.688
6,ACCCGCCC,2.24
7,CTACGTGG,0.594
8,GGCCGCCT,1.37
9,TTGCGCCT,2.1
10,ATCCGCCA,2.4
11,ACTCGGAT,0.799
12,ATACGAGT,1.56
13,CAACGCTA,0.826
14,ATCCGCTT,2.13
15,GTCCGTCG,2.53
16,ACGCGCCG,1.59
17,CCACGCAC,1.81
18,AGACGCTC,1.49
19,CTACGCAT,1.97
20,CGGCGGAT,0.495

row,Sequence,relative CpG methylation activity
1,CGACGCGT,0.316
2,GTACGTCG,1.85
3,GATCGAGC,0.679
4,GGACGGAC,0.861
5,ATACGGTG,0.775
6,GGACGGGC,0.536
7,CCGCGGGT,1.11
8,CGACGCCA,1.29
9,ACACGCCC,2.4
10,CCACGCTG,1.58
11,AGCCGTGA,0.258
12,ATTCGCAA,1.09
13,TGTCGAAC,0.773
14,TTACGCGG,0.654
15,GCACGCCC,2.31
16,CCACGCCG,1.71
17,GCCCGGGT,0.974
18,GTACGCTG,1.88
19,CTACGCCG,2.5
20,ATACGTCG,2.26

row,Sequence,relative CpG methylation activity
1,TTACGCCA,2.33
2,CACCGGAA,0.755
3,ATACGCCA,2.6
4,TTCCGCTT,2.48
5,ATACGTGA,1.2
6,CTACGTCT,2.45
7,CTCCGCTT,2.3
8,TTCCGTCT,2.58
9,CTTCGCTA,1.66
10,CCTCGCCA,1.67
11,ATCCGCTC,2.37
12,TTGCGCCA,1.75
13,GTACGCCC,2.39
14,CCGCGGAA,0.965
15,TTGCGTCT,1.67
16,CTCCGCGT,1.98
17,CATCGGGG,0.133
18,GTACGACC,2.03
